KCNQ2 block: KCNQ2 (rat) channel inhibition; hit rate 1.1% among 310,000; B-score at 10 µM; CHO-K1 KCNQ2, FluxOR thallium flux, 20 min; active compounds read low; AID 2156;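 active = fluorescence ratio B-score at most minus 3 library SDs, with starting brightness B-score within 2 library SDs, cut at about -5.5 in these data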
KCNQ2 pot: KCNQ2 (rat) channel potentiation. O88943. CHO-K1 KCNQ2, FluxOR thallium flux fluorescence; active compounds read high. B-score at 10 µM. hit rate 0.54% among 310,000;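 active = fluorescence ratio B-score at least 3 SD of library B-scores, with initial fluorescence B-score within 3 of them, cut at about 5.3 in these data; same plate scores as AID 2156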;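 also: B-score of peak minus minimum over baseline fluorescence ratio after K+ and Tl+ stimulus; positive B-score means potentiation of KCNQ2 with more thallium influx and brighter signal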
Kir21 conf inh: confirmation of mouse Kir2.1 potassium channel inhibitors | Tl flux remaining, % of negative control (active compounds read low), % at 10 µM | Kir2.1-expressing cells, FluxOR thallium flux fluorescence; active compounds read low | hit rate 41% among 2,300 | AID 2032 | shares compounds with KCNQ2 pot;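 active = Primary-screen hit whose thallium flux fell at least 3 control SD below untreated wells in both duplicates, with normal baseline fluorescence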
HEK293 ctr: counter-screen for Kir2.1 inhibitors: effect in parental HEK293 cells | hit rate 19% among 2,300 | FluxOR thallium flux fluorescence; 0% = unstimulated blank wells | shares compounds with KCNQ2 pot | FluxOR signal as % of negative control (100 = no effect), % at 10 µM;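 active = dye signal at least 3 control SD above or below untreated wells in both duplicates, raw fluorescence within 3, either direction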;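 also: percent is based on the flux ratio of peak minus minimum fluorescence over baseline F0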
CHO-K1 Tl ctr: alters thallium flux in parental CHO-K1 cells, KCNQ2 counter-screen | shares compounds with KCNQ2 pot | FluxOR thallium flux fluorescence; zero = vehicle mean+3SD, 100% = vehicle-minus-blank window | activity increase over 3SD of controls, % at 10 µM | hit rate 43% among 1,200 | AID 2282;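 active = signal rise of at least 3 SD above the untreated control mean, in both duplicate wells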;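 also: counter screen of KCNQ2 potentiator hits so any rise reflects channel-independent effects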
KCNQ1 sel pot: human KCNQ1 counter-target activity of KCNQ2 potentiators | shares compounds with KCNQ2 pot | CHO KCNQ1 stable, FluxOR thallium flux fluorescence; beyond 3SD, as % of vehicle-control signal | activation over 3SD threshold, % at 10 µM | hit rate 28% among 1,200 | AID 2283;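 active = fluorescence ratio rise of at least 3 SD of vehicle wells above their mean, in both replicate wells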
KCNQ2 pot conf: rat KCNQ2 channel potentiator confirmation; potentiation, less the hit threshold, % at 10 µM; AID 2287; shares compounds with KCNQ2 pot; hit rate 68% among 1,200; CHO-KCNQ2 cells, FluxOR thallium flux fluorescence;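 active = fluorescence ratio rising 3 SD or more over the vehicle control mean in both replicates, plus primary screen hit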;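 also: peak minus minimum thallium fluorescence divided by baseline after K/Tl stimulus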
Kir21 spec: selectivity of KCNQ2 potentiators: effect on mouse Kir2.1; shares compounds with KCNQ2 pot; HEK293 Kir2.1, FluxOR thallium flux fluorescence; activity over 3SD threshold, % at 10 µM; hit rate 2% among 1,200;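 active = fluorescence ratio rise of at least 3 SD above the vehicle-control mean, seen in both replicates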
KCNQ2 W236L MoA: rat KCNQ2 W236L mutant potentiation by KCNQ2 potentiators; current increase over 3SD of negative controls (%), active compounds read high, % at 25 µM; shares compounds with KCNQ2 pot; CHO KCNQ2-W236L, automated patch clamp current; hit rate 10% among 940;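 active = current increase at least 3 SD of the untreated controls above them in both duplicate recordings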
Target sequence (O88943 whole entry W236L, looked up): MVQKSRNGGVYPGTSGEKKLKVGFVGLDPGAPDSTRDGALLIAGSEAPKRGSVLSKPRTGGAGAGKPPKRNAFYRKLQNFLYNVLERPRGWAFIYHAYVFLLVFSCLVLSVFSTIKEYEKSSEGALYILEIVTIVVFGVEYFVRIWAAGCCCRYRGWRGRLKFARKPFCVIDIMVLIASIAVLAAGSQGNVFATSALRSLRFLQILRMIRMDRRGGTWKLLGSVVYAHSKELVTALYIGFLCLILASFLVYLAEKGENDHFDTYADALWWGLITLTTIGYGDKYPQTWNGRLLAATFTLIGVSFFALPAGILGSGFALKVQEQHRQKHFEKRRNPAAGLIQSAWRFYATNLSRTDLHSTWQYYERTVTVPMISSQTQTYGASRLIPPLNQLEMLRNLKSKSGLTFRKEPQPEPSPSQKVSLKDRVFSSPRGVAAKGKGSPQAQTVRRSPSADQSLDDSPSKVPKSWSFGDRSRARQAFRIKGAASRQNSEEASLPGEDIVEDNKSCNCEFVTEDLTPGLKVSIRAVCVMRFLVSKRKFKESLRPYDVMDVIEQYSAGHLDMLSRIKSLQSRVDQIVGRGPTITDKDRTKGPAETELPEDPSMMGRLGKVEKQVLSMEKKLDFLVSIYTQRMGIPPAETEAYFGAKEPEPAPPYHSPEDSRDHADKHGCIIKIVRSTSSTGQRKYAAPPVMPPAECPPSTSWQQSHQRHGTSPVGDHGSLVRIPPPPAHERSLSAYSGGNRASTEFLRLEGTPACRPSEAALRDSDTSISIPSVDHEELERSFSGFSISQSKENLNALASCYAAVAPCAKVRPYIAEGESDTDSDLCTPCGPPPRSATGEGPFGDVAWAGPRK
Each line names hits and unclear results; the compound was inactive in the other large screens (follow-up assays come after a bar, where shown). Rows were chosen to be rich in hits. Some 1.6% of all compounds tested hit in one or more screens of this group.

COc1cc(/C=N/NC(=O)Cc2ccc(Br)cc2)cc(OC)c1O	none
CCOC(=O)/C(C)=N/NC(=O)c1ccc([N+](=O)[O-])cc1	none
O=C(Nc1ncccc1O)c1ccc2c(c1)OCCO2	none (no result: KCNQ2 pot)
Clc1ccc(CN2CCC(Cc3ccccc3)CC2)cc1	none (no result: KCNQ2 pot)
CC(C)c1nc(SCC(=O)N2CCCCCC2)c2c(=O)n(C)c(=O)n(C)c2n1	KCNQ2 pot 17 | Kir21 conf inh inactive | HEK293 ctr inactive | CHO-K1 Tl ctr 6.8 | KCNQ1 sel pot inactive | KCNQ2 pot conf 54 | Kir21 spec inactive | KCNQ2 W236L MoA inactive
Cc1nc2ccccn2c1C(=O)N/N=C/c1ccc(F)cc1	none
CC(=O)c1sc(N/N=C\c2ccc(N(C)C)cc2)nc1C	none (no result: KCNQ2 pot)
CC1CCCCN1C(=O)CN1CCC(c2nc3ccc(Cl)cc3[nH]2)CC1 (configuration not stated)	none (no result: KCNQ2 pot)
CCOc1cc(C)c(Cl)cc1S(=O)(=O)NCc1ccco1	none (no result: KCNQ2 pot) | Kir21 conf inh 56% | HEK293 ctr inactive
CC(C)(C)c1ccc(OCC(=O)N(c2ccccn2)C2CCCCC2)cc1	none (no result: KCNQ2 pot)
COc1ccc(CCN(C)C(=O)C2CCN(Cc3ccccc3)CC2)cc1OC	none (no result: KCNQ2 pot)
Cc1ccc(C(=O)Nc2ccc3c(c2)CCC3)cc1	none
O=C(COC(=O)c1c(Cl)cccc1Cl)Nc1cc(Cl)ccc1Oc1ccccc1	none (no result: KCNQ2 pot)
CC(=O)NC(Cc1ccccc1)C(=O)NC1CCN(C(=O)c2ccc([N+](=O)[O-])cc2)CC1 (configuration not stated)	none
COc1ccccc1CNCc1cccc(Oc2ccccc2)c1	none | Kir21 conf inh inactive | HEK293 ctr inactive
CSc1nc(C(C)C)ccc1CNC(=O)CC(C)c1ccccc1 (configuration not stated)	KCNQ2 pot 30 | Kir21 conf inh inactive | HEK293 ctr inactive | CHO-K1 Tl ctr inactive | KCNQ1 sel pot 35 | KCNQ2 pot conf 112 | Kir21 spec inactive | KCNQ2 W236L MoA inactive
CN(C)C(=O)c1ccccc1Sc1cc(Cl)ccc1Cl	none (no result: KCNQ2 pot) | Kir21 conf inh 47.0% | HEK293 ctr inactive
O=C(CCN1C(=O)c2ccccc2C1=O)Nc1cccc(O)c1	none
O=C(Nc1cccc(N2C(=O)C=CC2=O)c1)c1cccs1	none (no result: KCNQ2 pot) | Kir21 conf inh 72% | HEK293 ctr inactive
COc1ccc(CCCNC(=O)C2CCC(=O)N(Cc3ccc(Cl)cc3)C2)cc1 (configuration not stated)	none (no result: KCNQ2 pot)
Cc1cc(C)c(NC(=O)c2ccccc2CCc2ccccc2)c(C)c1	none (no result: KCNQ2 pot)
CC(C)Oc1ccc(C(CCN)C2CCCCC2)cc1 (configuration not stated)	none (no result: KCNQ2 pot) | Kir21 conf inh 44% | HEK293 ctr 65%
CCn1c(SCC(=O)NC2CCCc3ccccc32)nnc1-c1cccs1 (configuration not stated)	none (no result: KCNQ2 pot)
CN1CCN(c2ccc(Nc3ccnc4cc(Cl)ccc34)cc2)CC1	none (no result: KCNQ2 pot) | Kir21 conf inh 58% | HEK293 ctr inactive
O=C(OCC(=O)N1CCN(S(=O)(=O)c2ccc(Cl)cc2)CC1)c1cccc(OC(F)F)c1	KCNQ2 pot 11 | Kir21 conf inh inactive | HEK293 ctr inactive | CHO-K1 Tl ctr inactive | KCNQ1 sel pot inactive | KCNQ2 pot conf 12 | Kir21 spec inactive | KCNQ2 W236L MoA inactive
COc1cccc2sc(Nc3nc(-c4ccccn4)cs3)nc12	KCNQ2 pot 21.1 | Kir21 conf inh inactive | HEK293 ctr inactive | CHO-K1 Tl ctr inactive | KCNQ1 sel pot inactive | KCNQ2 pot conf inactive | Kir21 spec inactive | KCNQ2 W236L MoA inactive
Cc1nc(NC(=O)c2ccc(Cl)cc2)sc1Cc1ccc2c(c1)OCO2	none (no result: KCNQ2 pot)
N/C(=N\OC(=O)CCC1CCCCC1)c1ccc([N+](=O)[O-])cc1	none
CCOc1ccc(N(CC(=O)NCc2ccccc2Cl)S(=O)(=O)c2c(C)[nH]c(=O)[nH]c2=O)cc1	none
Cc1ccc2c(c1)c1c3n2CCCNC3CCC1 (configuration not stated)	none (no result: KCNQ2 pot)
CC(C)Oc1ccc(C(=O)NC2CCCCC2)cc1	none (no result: KCNQ2 pot)
O=C(CC12CCC(CC1)C2)NCc1ccc2c(c1)OCO2	KCNQ2 pot 10.9 | Kir21 conf inh inactive | HEK293 ctr inactive | CHO-K1 Tl ctr 95.6 | KCNQ1 sel pot inactive | KCNQ2 pot conf 43.7 | Kir21 spec inactive | KCNQ2 W236L MoA inactive
Cc1ccc(C(=O)COC(=O)c2cccs2)cc1	none
CN=C1NN=C(c2cc(C)n(-c3ccc(Cl)cc3)c2C)CS1	none (no result: KCNQ2 pot)
CCN(CC)CC(O)CN(c1ccccc1)S(=O)(=O)c1ccc2ccccc2c1 (configuration not stated)	none
COc1ccccc1CNC(=O)c1n[nH]c2ccccc12	none
CC1CCc2c(sc3[nH]c(=S)n(C)c(=O)c23)C1 (configuration not stated)	KCNQ2 pot 20 | Kir21 conf inh inactive | HEK293 ctr 396% | CHO-K1 Tl ctr 54 | KCNQ1 sel pot inactive | KCNQ2 pot conf 69 | Kir21 spec inactive | KCNQ2 W236L MoA inactive
CCCCCC/C=C/c1ccc([C@H]2[C@H]3C=CC[C@@H](C)[C@@H]3C(=O)N2Cc2ccccc2)c(F)c1	none
O=c1c2ccc(Cl)cc2nc(-c2ccc([N+](=O)[O-])cc2)n1O	KCNQ2 pot 13.6 | Kir21 conf inh inactive | HEK293 ctr 303.5% | CHO-K1 Tl ctr 5.3 | KCNQ1 sel pot inactive | KCNQ2 pot conf 41.6 | Kir21 spec inactive | KCNQ2 W236L MoA inactive
CC(C)(Oc1ccc(Cl)cc1)C(=O)OCC(=O)NCCc1ccccc1	none | Kir21 conf inh 62% | HEK293 ctr inactive
CC(=O)c1c(CSc2ccccc2)oc2ccc(O)c(CN(C)C)c12	none (no result: KCNQ2 pot) | Kir21 conf inh 38% | HEK293 ctr 64%
CCCCCC[N+](C)(C)CCSSCC[N+](C)(C)CCCCCC	none
Cc1c(CCOC(=O)c2ccccc2)sc[n+]1Cc1ccccc1	none (no result: KCNQ2 pot)
CCOc1ncccc1C(=O)Nc1ccc(Cl)c(S(=O)(=O)N2CCCC2)c1	none (no result: KCNQ2 pot)
COc1ccc(Nc2nc(NN)nc(C)c2[N+](=O)[O-])cc1	none (no result: KCNQ2 pot)

Screens from PubChem.
